Laboratory results taken from PubChem BioAssay (NCI).
About 79,000 compounds went through this panel and 15% of them were active in at least one assay; those are over-represented in the sample as a whole. The source made the active and inactive calls. No stated cut-off is given here; in the data, active means growth inhibition above about 70%; inactive means the rest.

Assays:
[1] = NCI Yeast Anticancer Drug Screen. Data for the rad50 strain (AID 155);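 further: 0% = growth of vehicle-only cultures of the same strain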; details: S. cerevisiae rad50 strain growth inhibition; at 50.0 µM; active compounds read high
Procedure, shortened: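 Cells are treated with compound, grown, and their growth is then scored against vehicle-only cultures of the same repair-deficient yeast strain.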

[2] = NCI Yeast Anticancer Drug Screen. Data for the mec2-1 strain (AID 157); details: S. cerevisiae mec2-1 strain, at 50.0 µM, active compounds read high
Procedure, shortened: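 Mutant yeast (mec2-1) grown with compound; growth inhibition relative to vehicle control reported.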

[3] = NCI Yeast Anticancer Drug Screen. Data for the sgs1 mgt1 strain (AID 161);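 further: 0% = growth of cultures given vehicle only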; details: S. cerevisiae sgs1 mgt1 strain, at 50.0 µM, active compounds read high
Procedure, shortened: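 Compounds are added to genetically altered yeast, and growth is compared with cultures given vehicle alone to give percent inhibition.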

[4] = NCI Yeast Anticancer Drug Screen. Data for the cln2 rad14 strain (AID 165);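 further: 0% = growth equal to vehicle treated cultures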; details: S. cerevisiae cln2 rad14 strain, at 50.0 µM, active compounds read high
Procedure, shortened: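 Readout is yeast growth inhibition versus vehicle-treated controls, using a strain with cln2 and rad14 alterations exposed to compound.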

[5] = NCI Yeast Anticancer Drug Screen. Data for the bub3 strain (AID 167); details: S. cerevisiae bub3 mutant strain, at 50.0 µM, active compounds read high
Procedure, shortened: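 Part of a panel of yeast mutants defective in DNA damage repair or cell cycle regulation. Each strain is grown with compound, and inhibition is calculated relative to solvent-treated cultures.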

[6] = NCI Yeast Anticancer Drug Screen. Data for the mlh1 rad18 strain (AID 175); details: S. cerevisiae mlh1 rad18 strain growth inhibition; at 50.0 µM; active compounds read high
Procedure, shortened: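 Genetically defined yeast (DNA repair-deficient) exposed to compounds; growth inhibition determined relative to vehicle.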

Measured: growth inhibition

COC(=O)c1ccc(SCCC2(COS(C)(=O)=O)OCCO2)cc1
inactive: [1] 18.6% | [2] -16.9% | [3] 1.35% | [4] 18.7% | [5] 1.4% | [6] -4.1%

Nc1ccc(S(=O)(=O)O)cc1
inactive: [1] -20.6% | [2] 3.85% | [3] 2.35% | [4] -29.3% | [5] -6.75% | [6] -2.55%

CCCCCCCC(=O)N(CCCCC)CCCCC
active: [2] 77.2% | [3] 77.2% | [4] 74%
inactive: [1] 66.5% | [5] 66.5% | [6] 66.5%

FC(F)(F)c1nc(Nc2ccccc2)c2[nH]cnc2n1
inactive: [1] -16.4% | [2] 4.55% | [3] 2.45% | [4] -20.9% | [5] 12.2% | [6] -4.6%

Cc1ccc(Sc2ccc3ccccc3c2)nc1
inactive: [1] 6.75% | [2] -8.2% | [3] -17.6% | [4] -12.2% | [5] 5.05% | [6] -16.9%

CCCCC(O)CNc1ccccc1 (configuration not stated)
inactive: [1] -7.4% | [2] 14.7% | [3] 5.7% | [4] -5.75% | [5] 9.65% | [6] 3.75%

Cn1c(=O)c2[nH]c(/N=N\n3ccc4ccccc43)nc2n(C)c1=O
inactive: [1] 2.1% | [2] 21.6% | [3] -5.6% | [4] -8.85% | [5] 24.6% | [6] 4.1%

O=C(N(Cc1ccccc1)c1ccccc1)C(Cl)(Cl)Cl
active: [2] 76.8% | [3] 78% | [6] 78%
inactive: [1] 65.4% | [4] 30.1% | [5] 67%

COC(=O)[C@H]1N[C@@H](C(=O)OC)C23CCC[C@H]2CC[C@]1(C(OC)OC)C3
inactive: [1] -3.5% | [2] 2.25% | [3] 14.4% | [4] -3.8% | [5] -0.65% | [6] -16.1%

CCOC(=O)C1=C(O)c2ccc(OC)cc2C(=O)C1=O
inactive: [1] -5.5% | [2] -10.5% | [3] 12.7% | [4] 2.05% | [5] -9% | [6] 0.3%

NCCCCCCCCCCCCN
inactive: [1] -6.15% | [2] -11.8% | [3] -0.3% | [4] -37.2% | [5] -13.5% | [6] 19%

Cc1cc(C)c(N=Nc2cc(C)c(N)cc2N)c(S(=O)(=O)O)c1
inactive: [1] -21.6% | [2] -1.35% | [3] -2.1% | [4] -61.5% | [5] 7.3% | [6] 10.8%

CN(C)C(=NN)N(C)C
inactive: [1] 0.5% | [2] -2.3% | [3] 1.55% | [4] -34% | [5] 3.6% | [6] -3.9%

O=C(NNC(=S)Nc1ccccc1)C12CC3CC(CC(C3)C1)C2
inactive: [1] -12% | [2] 31.4% | [3] 29.8% | [4] 14.7% | [5] 35.5% | [6] 1.3%

O=C(COc1ccc(Cl)cc1)Oc1c(Cl)cc(Cl)cc1Cl
active: [1] 96.4% | [2] 97.8% | [3] 98.7% | [4] 96.8% | [5] 98.2% | [6] 98%

Cn1c2ccccc2c2c(-c3ccccc3)cc3c(c21)C(=O)C=CC3=O
inactive: [1] -15.3% | [2] -10.6% | [3] 3.8% | [4] 16.2% | [5] -25.9% | [6] 7.95%

CC(=O)OC12C=CC(=O)N1c1ccccc1C(=O)O2 (configuration not stated)
inactive: [1] 18.4% | [2] 8.8% | [3] 25% | [4] 29.2% | [5] 13.8% | [6] 42.4%

O=C(NCCNCCO)N/N=C/c1ccc([N+](=O)[O-])cc1
inactive: [1] -8.75% | [2] -7.35% | [3] -1.4% | [4] 36.6% | [5] 0.3% | [6] -3.65%

O=C(O)c1ccc(OCC(=O)c2ccccc2)cc1
inactive: [1] 6.35% | [2] 16.9% | [3] -5.6% | [4] -6.65% | [5] 36.1% | [6] 8.25%

CC(C)C1=CC23CCC4C(C)(C(=O)O)CCCC4(C)C2CC1C1C(=O)N(CCCN(C)C)C(=O)C13 (configuration not stated)
active: [1] 98.8% | [2] 99% | [3] 99% | [4] 98.2% | [5] 98% | [6] 98.6%

C[N+]1(C)C2Cc3ccccc3C1Cc1ccccc12
inactive: [1] -1.7% | [2] -11.6% | [3] 11.4% | [4] 10.4% | [5] 3.75% | [6] -57%

CCOC(=O)Cc1[nH]c(C(=O)OCC)c(CC(=O)OCC)c1C(=O)OCC
inactive: [1] 6.3% | [2] 8.45% | [3] 8.3% | [4] -4.2% | [5] 0.1% | [6] 15.7%

CCn1c(S)c(N=NC(=S)c2ccc3ccccc3n2)c2ccccc21
inactive: [1] 46% | [2] 18.9% | [3] 27.8% | [4] 23.4% | [5] 17.4% | [6] 11.5%

O=C1C=CC(=O)C2CC=CCC12 (configuration not stated)
inactive: [1] 24.2% | [2] 50.4% | [3] 1.7% | [4] -6.15% | [5] 4.55% | [6] 26.1%

NS(=O)(=O)c1ncc(C(=O)N2CCN(Cc3ccccc3)CC2)[nH]1
inactive: [1] -6.15% | [2] -7.75% | [3] 7.2% | [4] -11.7% | [5] 1.05% | [6] 6.95%

CC(C)(C)C(=O)[CH-]C(=O)C(C)(C)C.CC(C)(C)C(=O)[CH-]C(=O)C(C)(C)C.CN(C)c1ccc([O-])cc1.CN(C)c1ccc([O-])cc1.[Ti+4]
inactive: [1] -20.8% | [2] -16.5% | [3] -12.2% | [4] 12.2% | [5] 5.4% | [6] -11.2%

CCCCCCC(N)=O
inactive: [1] 8.1% | [2] 2.1% | [3] -4.05% | [4] -26.9% | [5] -6.45% | [6] 9.75%

CCCCC(CC)OC(=O)Cc1ccccc1 (configuration not stated)
inactive: [1] 10.9% | [2] -4.25% | [3] 13.1% | [4] -6.5% | [5] -4.45% | [6] 16.5%

Cc1ccc(/C=C2\N=C(N3CCCC(CO)C3)NC2=O)cc1 (configuration not stated)
inactive: [1] 18.6% | [2] -1.55% | [3] -18.3% | [4] -1.15% | [5] 1.3% | [6] -44%

CCCCCOP(=O)(OCCCCC)C(c1ccccc1)c1ccccc1
inactive: [1] 1% | [2] -44.9% | [3] -4.15% | [4] -33.4% | [5] 9.5% | [6] -11.9%

COc1cc2c(c3[nH]cc(C(=O)O)c(=O)c13)NC(=O)CS2
inactive: [1] -47.1% | [2] -87.8% | [3] -16.9% | [4] -32.4% | [5] -2.85% | [6] -29.4%

CCc1ccccc1NC(=O)/C(CC(=O)c1c(C)n([O-])c2ccccc2[n+]1=O)=N\NS(=O)(=O)c1ccc(C)cc1
inactive: [1] -18.8% | [2] -8.25% | [3] -12.3% | [4] 12.7% | [5] 7.25% | [6] 2.5%

CC(C)(O)CCC(C)(C)O
inactive: [1] 60.3% | [2] -19.1% | [3] 41.9% | [4] -25.9% | [5] 0.5% | [6] 45.2%

O=C1OC(c2ccccc2)=N/C1=C\c1cccc(F)c1
inactive: [1] -18.4% | [2] -18.2% | [3] -23.1% | [4] -6.95% | [5] -16.1% | [6] 6.25%

FC(F)(F)c1ccc2nc[nH]c2c1
inactive: [1] 5.3% | [2] -10.2% | [3] -3.15% | [4] -10.4% | [5] 9.6% | [6] 6.95%

O=c1[nH]c(-c2ccncc2)nnc1-c1ccc(Cl)cc1
inactive: [1] -4.4% | [2] -8.1% | [3] -11.5% | [4] -26.9% | [5] 2.15% | [6] -14.1%

COc1cc2c3c(c1)nc(C)n3C(=O)C(C)S2 (configuration not stated)
inactive: [1] -26.8% | [2] -46.9% | [3] -22.9% | [4] 12.3% | [5] 11.3% | [6] -22%
